Screening data: PubChem, National Center for Advancing Translational Sciences (NCATS)
Rows were chosen to be rich in hits. Some 7.3% of all compounds tested hit in one or more screens of this group.
SNCA expr inh – SNCA gene expression inhibition. Potency, µM (highest dose often 57.2 µM), most hits filed as inhibitors. hit rate 0.17% among 140,000. AID 1671194. HEK-293 SNCA-luciferase knock-in, luminescence, 24 h; note: nearly all actives have a fitted effect of over 45% in size
HEK293 viab – counter-screen for SNCA expression inhibitors: cell viability; HEK-293-SNCA-luc viability, GF-AFC fluorescence, 24 h; Potency, µM (series often up to 57.1 µM), hits mostly cytotoxic; hit rate 0.12% among 150,000; AID 1671193; note: nearly all actives have a fitted effect of over 30% in size
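HEK-293-SNCA-luc cells (1500/well) plated 24 h, then exposed 24 h to a dilution series; GF-AFC added 30 min at 37C, fluorescence 405/540 nm; normalised to medium-only and DMSO wells, Hill fit.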
HEK cytotox – cytotoxic compounds in HEK 293 cells. hit rate 6.6% among 94,000. Potency, µM (doses to about 115 µM), hits mostly inhibitors. HEK 293 viability, ATP luminescence (CellTiter-Glo), 48-72 h; note: nearly all actives have a fitted effect of over 60% in size
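CellTiter-Glo luminescence (cellular ATP) was read after 48 or 72 hr of compound exposure at 37 degree Celsius. Cells were HEK 293 plated at 250 cells/well.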
IP6K1 inhibitor – IP6K1 kinase inhibition; Q92551; IP6K1 kinase, ADP-Glo luminescence, 2 h; active compounds read low; activity change, % (series mostly up to about 58 µM); hit rate 0.81% among 140,000; in the data active = activity change below about -25%
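ADP-Glo luminescence measures ADP made by human IP6K1 during a 2 h RT reaction with ATP/IP6 (mix at 1.3 mM/130 uM); top library doses 57.5 and 19.1 uM final.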
FLuc inh – blocks purified firefly luciferase enzyme activity | P08659 | purified P. pyralis luciferase, luminescence, biochemical | Potency, µM (highest dose often 115 µM), most hits filed as inhibitors | hit rate 2.5% among 76,000 | AID 1347043; note: nearly all actives have a fitted effect of over 65% in size
Target sequence (P08659 whole entry, looked up): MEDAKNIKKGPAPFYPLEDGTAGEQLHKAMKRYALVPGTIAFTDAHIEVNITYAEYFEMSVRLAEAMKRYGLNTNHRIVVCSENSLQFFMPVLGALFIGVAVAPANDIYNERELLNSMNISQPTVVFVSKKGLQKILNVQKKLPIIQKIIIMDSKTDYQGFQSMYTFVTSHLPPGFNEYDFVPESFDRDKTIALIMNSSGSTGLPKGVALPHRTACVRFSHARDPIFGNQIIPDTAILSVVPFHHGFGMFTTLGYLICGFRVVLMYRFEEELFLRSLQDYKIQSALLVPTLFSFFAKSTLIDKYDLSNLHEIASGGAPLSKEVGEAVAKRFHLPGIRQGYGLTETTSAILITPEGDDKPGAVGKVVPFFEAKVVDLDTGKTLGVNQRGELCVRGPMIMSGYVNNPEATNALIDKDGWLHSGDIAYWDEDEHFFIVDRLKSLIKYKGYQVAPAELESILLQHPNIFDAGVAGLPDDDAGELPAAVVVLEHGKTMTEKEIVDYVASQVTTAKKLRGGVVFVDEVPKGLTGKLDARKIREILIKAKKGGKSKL
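Inhibitors were tested against purified firefly luciferase in a biochemical, low-substrate format (both substrates at 10uM) and luminescence measured with a CCD imager.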
NIH3T3 tox – kills NIH 3T3 cells; hit rate 4.3% among 94,000; Potency, µM (doses to about 96.7 µM), most hits filed as inhibitors; NIH 3T3 viability, CellTiter-Glo ATP luminescence, 48-72 h; note: nearly all actives have a fitted effect of over 55% in size
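First NIH 3T3 cells are plated at 400 cells/well; next compound is pinned in; then plates incubate 48 or 72 hr at 37 °C; finally CellTiter-Glo is added and luminescence read after 10 min.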
Numbers stand for hits; ! = not active in a repeat; [ ] = another dose, or the depositor's remark. Unless noted, calls come from the whole dose curve; as a rule, active = well fitted curve in the direction sought with a large enough effect; inconclusive = small, poorly fitted or top-dose-only effect, or another doubt; inactive = no such curve, though single readings can be large; an effect the other way counts as inactive or inconclusive.

Screening COc1ccc(CC(=O)Nc2ccc3ncnc(N4CCCCC4)c3c2)c(Cl)c1 returned SNCA expr inh inactive, HEK293 viab inactive, HEK cytotox inconclusive, IP6K1 inhibitor inactive, FLuc inh inactive and NIH3T3 tox inconclusive.
For CCc1ccc(C2CC(C(=O)NC(C)c3ccccc3)CN(C(=O)c3ccoc3)C2)cc1 (configuration not stated) the results were SNCA expr inh inactive, HEK293 viab inconclusive, HEK cytotox inconclusive, IP6K1 inhibitor inactive, FLuc inh inactive and NIH3T3 tox 31.6µM.
`COc1ccc(C2Cn3cnc(C(=O)N4CCC(C(=O)NCc5ccc(F)cc5)CC4)c3CO2)cc1` (configuration not stated) gave SNCA expr inh inactive, HEK293 viab inactive, HEK cytotox inactive, IP6K1 inhibitor inactive, FLuc inh inactive and NIH3T3 tox inactive.
`Cc1ccc(-c2ccccc2CN2CCC(C(=O)N3CCC(Cc4ccccc4)CC3)CC2)cc1Cl` gave HEK cytotox inconclusive, IP6K1 inhibitor inactive and NIH3T3 tox inconclusive.
Screening CS(=O)(=O)c1oc(-c2ccc(F)cc2)nc1S(=O)(=O)c1ccc(Cl)cc1 returned SNCA expr inh inactive, HEK293 viab inactive and IP6K1 inhibitor inactive.
Screening COc1ccc(NC(=O)CN2C(=O)C(c3ccccc3)=NC23CCCCC3)cc1 returned SNCA expr inh inactive, HEK293 viab inactive[12.5 µM], HEK cytotox inconclusive, IP6K1 inhibitor inactive, FLuc inh inactive and NIH3T3 tox inactive.
COC(=O)N1CCN(C(=O)c2nc3cccnc3n(-c3ccccc3OC)c2=O)CC1 was read as SNCA expr inh inactive, HEK293 viab inactive, HEK cytotox inactive, IP6K1 inhibitor inactive and NIH3T3 tox inactive.
Screening COc1ccc(Nc2ccnc(N3CCCC(C(=O)NCc4cccc(OC)c4)C3)n2)cc1 (configuration not stated) returned SNCA expr inh inconclusive, HEK293 viab inconclusive, HEK cytotox 25µM, IP6K1 inhibitor inactive and NIH3T3 tox 35µM.
COc1ncccc1-c1cc2[nH]ccc2c(C(=O)NCc2c(C)cc(C)[nH]c2=O)n1 was read as SNCA expr inh inactive, HEK293 viab inconclusive, HEK cytotox inconclusive, IP6K1 inhibitor inactive, FLuc inh inactive and NIH3T3 tox 50.1µM.
`COc1cccc(NC(=O)c2ccc3c(c2)NC(C)(COc2cccnc2)CO3)c1` (configuration not stated) gave SNCA expr inh inactive, HEK293 viab inconclusive, HEK cytotox 50µM, IP6K1 inhibitor inactive, FLuc inh inconclusive and NIH3T3 tox inconclusive.
For Cc1cc(COc2ccccc2)oc1C(=O)N1C[C@@H]2CCN(C)[C@@H]2C1 the results were SNCA expr inh inactive, HEK293 viab inactive, HEK cytotox inactive, IP6K1 inhibitor inactive, FLuc inh inconclusive and NIH3T3 tox inactive.
Screening OCc1ccc(CN2CCC[C@H]2c2nc(-c3ccc(N4CCOCC4)nc3)no2)o1 returned SNCA expr inh inactive, HEK293 viab inactive, HEK cytotox inconclusive, IP6K1 inhibitor inactive, FLuc inh inactive and NIH3T3 tox inactive.
`CCc1cccc(NC(=O)Cn2c(N3CCc4ccccc4C3)nc(C)cc2=O)c1` gave SNCA expr inh inactive, HEK293 viab inactive, HEK cytotox inconclusive, IP6K1 inhibitor inactive, FLuc inh inactive and NIH3T3 tox 28µM.
`COc1cccc(-c2cc3c(=O)n(CCNC(=O)c4ccoc4)ccn3n2)c1` gave SNCA expr inh inactive, HEK293 viab inactive, HEK cytotox 45µM, IP6K1 inhibitor inactive, FLuc inh inconclusive and NIH3T3 tox inactive.
For COCCNC(=O)C[C@@H]1C[C@@H](C(C)C)[C@H](CNS(=O)(=O)c2ccc(OC)cc2)C=C1C the results were SNCA expr inh inactive, HEK293 viab inactive, HEK cytotox inconclusive, IP6K1 inhibitor inactive, FLuc inh inactive and NIH3T3 tox inconclusive.
`COc1ccc(CCNC(=O)c2nc3sccn3c2-c2ccc(C)cc2)cc1` gave SNCA expr inh inactive, HEK293 viab inactive, HEK cytotox inconclusive, IP6K1 inhibitor inactive and NIH3T3 tox 22.4µM.
`Cc1ccc(-c2c(C(=O)NCc3ccccn3)nc3sccn23)cc1` gave SNCA expr inh inactive, HEK293 viab inactive, HEK cytotox 79.4µM, IP6K1 inhibitor inactive and NIH3T3 tox inconclusive.
CC1(C(=O)NCc2ccccc2)COCc2cnc(Nc3ccccc3)nc21 (configuration not stated) was read as SNCA expr inh inactive, HEK293 viab inactive, HEK cytotox inconclusive, IP6K1 inhibitor inactive, FLuc inh inactive and NIH3T3 tox inconclusive.
`Cc1ncsc1CN1CCCCCCNC(=O)[C@@H]2C[C@@H](C(=O)N3CCc4ccccc4C3)C[C@@H]21` gave SNCA expr inh inactive, HEK293 viab inactive, HEK cytotox 89µM, IP6K1 inhibitor inactive, FLuc inh inactive and NIH3T3 tox inactive.
`COc1cccc(CC(=O)N2CCCN(Cc3ccncc3)C(c3ccccc3)CC(=O)NCC2)c1` (configuration not stated) gave SNCA expr inh inactive, HEK293 viab inactive, HEK cytotox inconclusive, IP6K1 inhibitor inactive, FLuc inh inactive and NIH3T3 tox inactive.
`COC(=O)c1ccc(CNCC2=CC(C)(C)COc3ccc(OC)cc32)cc1` gave HEK cytotox inconclusive, IP6K1 inhibitor inactive and NIH3T3 tox inconclusive.
O=[S+]([O-])(NC1CCN(Cc2cccc(-c3ccc(F)c(F)c3)c2)CC1)c1cccc(C(F)(F)F)c1 was read as SNCA expr inh inconclusive, HEK293 viab inconclusive, HEK cytotox 22µM, IP6K1 inhibitor inactive and NIH3T3 tox 14µM.
COc1ccccc1-c1cccc(CN2CCC(NC(=O)Cc3cccc(Cl)c3)CC2)c1 was read as SNCA expr inh inactive, HEK293 viab inactive, HEK cytotox inconclusive, IP6K1 inhibitor inactive and NIH3T3 tox 25.1µM.
CN1CCN(c2ccc(-c3cc4c(ccn4C)c(C(=O)NCc4cnccn4)n3)cc2)CC1 was read as SNCA expr inh inactive, HEK293 viab inactive, HEK cytotox 45µM, IP6K1 inhibitor inactive, FLuc inh inconclusive and NIH3T3 tox inconclusive.
Screening O=C(CC1C(=O)NCCN1Cc1cccc(Oc2ccccc2)c1)NCc1ccco1 (configuration not stated) returned SNCA expr inh inconclusive, HEK293 viab inactive, HEK cytotox 25µM, IP6K1 inhibitor inactive, FLuc inh inactive and NIH3T3 tox inconclusive.
For COc1ccc(S(=O)(=O)N2CCc3c(C(=O)NCc4ccccn4)cccc32)cc1 the results were SNCA expr inh inactive, HEK293 viab inactive, HEK cytotox 35µM, IP6K1 inhibitor inactive, FLuc inh inactive and NIH3T3 tox inconclusive.
`Cn1ccc2c(C(=O)NCCC(N)=O)nc(-c3cccc(CO)c3)cc21` gave SNCA expr inh inactive, HEK293 viab inactive, HEK cytotox inactive, IP6K1 inhibitor inactive, FLuc inh inactive and NIH3T3 tox inconclusive.
